Growth data for 7 compounds are collected here from PubChem BioAssay (NCI).

SMILES strings stand for the structures. This is part of a sample that, as a whole, favours compounds with a hit. Of some 83,000 tested, about 20% had one in any assay.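 Testing used 96-well plates and a 48-hour single-concentration exposure. Example: -40 means 40% of the starting cells died.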 A number with no mark means an inactive call. Calls of active or inactive are those of the source. Rule for the calls: active = growth percent below 10; inactive = the rest.

Experiment in all cases: NCI-60 one-dose screen, 48 h (100 = growth as untreated, 0 = no growth, -100 = all killed)
Details in all cases: 10 µM unless noted

Experiment [1] has as its system NCI-H23 lung.
In experiment [2] the test system is NCI-H226 lung.
The subject of experiment [3] is NCI-H322M lung.
For experiment [4], the system named is HOP-62 NSCLC.
Experiment [5] relates to NCI-H460 lung.
For experiment [6], the system named is HOP-92 NSCLC.
In experiment [7] the test system is NCI-H522 lung.
Experiment [8] concerns A549/ATCC NSCLC.
Experiment [9] relates to 786-0 renal.
Experiment [10] concerns COLO 205 colon.
Experiment [11] concerns DU-145 prostate.
For experiment [12], the system named is K-562 leukemia.
Experiment [13] deals with MALME-3M melanoma.
The subject of experiment [14] is MDA-MB-231 breast.
Experiment [15] relates to RXF 393 renal.
Experiment [16] relates to SF-268 CNS.
Experiment [17] concerns SF-295 CNS.
In experiment [18] the test system is SF-539 CNS.
For experiment [19], the system named is UACC-257 melanoma.
Experiment [20] has as its system M14 melanoma.

In the case of `CC(C)[C@@H]1NC(=O)[C@]2(C)CSC(=N2)c2ccnc(c2)CNC(=O)C[C@@H](/C=C/CCS)OC1=O`, the growth was 12.6% in experiment [1]; 11.8% in [2]; 4.39% (active) in [3]; 6.46% (active) in experiment [4]; 9.2% (active) in experiment [5]; -16.5% (active) in [6]. Also, the growth in experiment [7] is -18.4% (active); in experiment [8] it was -1.52% (active); in experiment [9], 6.38% (active); in experiment [10], -70.3% (active); in [11] it was 10.5%; in [12], 6.95% (active). Besides, the growth in experiment [13] is 14.6%; in experiment [14] it was 11.5%; in experiment [15] it was -61.7% (active); in experiment [16], 13%; in experiment [17], -1.44% (active); in experiment [18], 17.2%. Also, the growth was -25% (active) in [19] and 8.55% (active) in experiment [20].

As for `CCCN1C(=O)CSC1=Nc1ccc2cc3ccc(N=C4SCC(=O)N4CCC)cc3nc2c1`, the growth in [1] was 35.8%; in experiment [2], 32.2%; in experiment [3], 86.4%; in experiment [4], 47.6%; in experiment [5], 36.8%; in [6], 57.1%. The growth in experiment [7] is 31.4%; in [8], 41.4%; in experiment [9] it was 8.44% (active); in experiment [10], 36.8%; in experiment [11], 83.7%; in experiment [12] it was 21.4%. Also, the growth in experiment [13] was 33.5%; in [14], 18.5%; in experiment [15] it was -27.9% (active); in experiment [16], 62.9%; in [17], 23%; in experiment [18], 46%. In addition, the growth in experiment [19] is 43.9%; in experiment [20] it was 50.7%.

`CC(=O)N[C@@H](CNC(=O)c1cc(NC(=O)c2cc(NC(=O)c3cc(NC(=O)c4nccn4C)cn3C)cn2C)cn1C)CC(=O)Nc1cn(C)c(C(=O)Nc2cc(C(=O)Nc3cc(C(=O)Nc4cc(C(=O)NCCCN(C)CCCNC(=O)c5cccc(C(=O)O)c5)n(C)c4)n(C)c3)n(C)c2)n1`: the growth in experiment [1] was 89.9%; in experiment [2], 58.4%; in experiment [3], 57%; in experiment [4], 91.6%; in [5] it was 10.6%; in [6], 106%. Besides, the growth was 39% in experiment [7]; -10.7% (active) in experiment [8]; 82.7% in experiment [9]; 45.1% in experiment [10]; 53.3% in experiment [11]; 105% in experiment [12]. Further, the growth was 122% in [13]; 113% in [14]; 97.6% in experiment [15]; 95.9% in experiment [16]; 47.8% in experiment [17]; 107% in experiment [18]. Further, the growth in [19] is 113%; in experiment [20], 89.9%.

In the case of `COc1ccc(-c2ccc(NC(=O)Nc3ccc(Cl)c(C(F)(F)F)c3)c(C)n2)cc1`, the growth was 30.9% in experiment [1]; 65.2% in [2]; 71.4% in experiment [3]; 62.1% in experiment [4]; 30.9% in [5]; 27% in experiment [6]. Also, the growth was 24.8% in experiment [7]; 38.7% in experiment [8]; 56.1% in [9]; 80.1% in [10]; 54.5% in [11]; 16.7% in [12]. For the same compound, the growth in [13] was 82.6%; in experiment [14], 85%; in experiment [15], 81.4%; in experiment [16], 73.7%; in experiment [17], 47%; in experiment [18], 81.3%. In addition, the growth was 57.1% in experiment [19] and 31.9% in experiment [20].

For the compound `O=C(O)c1ccc(-n2cc(/C=N/Nc3ccc(Cl)cc3)c(-c3ccc(F)c(F)c3)n2)cc1`, the growth in experiment [1] is 84.9%; in experiment [2] it was 95%; in experiment [3] it was 72.5%; in experiment [4], 107%; in experiment [5], 93.1%; in experiment [6], 81.5%. The growth in experiment [7] was 47.6%; in experiment [8], 78.9%; in experiment [9], 67.2%; in [10], 99.7%; in [11], 85.4%; in [12], 7.69% (active). Moreover, the growth is 36% in [13]; 93% in [14]; 108% in experiment [15]; 71.1% in experiment [16]; 66.6% in experiment [17]; 88.2% in [18]. Besides, the growth in experiment [19] is 99.4%; in experiment [20] it was 57.5%.

As for `CC(=O)Cc1cccnc1`, the growth was 96.5% in experiment [1]; 95.4% in experiment [2]; 102% in experiment [3]; 108% in experiment [4]; 105% in experiment [5]; 102% in experiment [6]. Also, the growth in experiment [7] is 96.3%; in [8], 101%; in [9], 103%; in [10], 115%; in experiment [11], 110%; in experiment [12] it was 86.7%. The growth in experiment [13] is 103%; in experiment [14], 99.9%; in experiment [15], 103%; in [16], 104%; in [17] it was 99.2%; in [18], 102%. Further, the values for the growth in experiment [19] and in experiment [20] were 96.8% and 101%, respectively.

As for `CCOC(=O)CSc1nnc(-c2cc3c([nH]c4ccccc43)c(-c3cccc(O)c3)n2)n1-c1ccc(C)cc1`, the growth was 97% in [1]; 100% in experiment [2]; 95.2% in experiment [3]; 88.3% in [4]; 103% in experiment [5]; 48.9% in experiment [6]. Moreover, the growth is 47.1% in experiment [7]; 98.5% in [8]; 88.7% in [9]; 95.1% in [10]; -0.541% (active) in experiment [11]; 16.8% in [12]. The growth in [13] is 80.3%; in experiment [14], 45%; in [15], 79.5%; in experiment [16], 74.7%; in experiment [17], 99.9%; in experiment [18], 78%. In addition, the results for the growth in experiment [19] and in experiment [20] were 91.3% and 44.5%, respectively.
